# Screening data: PubChem BioAssay, Sanford-Burnham Center for Chemical Genomics
# The full list was thinned out, with hits kept by preference.
# Artemis endo inh: Artemis endonuclease inhibitors, primary screen, biochemical, fluorescence intensity, FAM/BHQ-1 hairpin substrate. recombinant Artemis, quenched FAM hairpin cleavage fluorescence. inhibition, % at 10 µM. actives 0.78% (n = 30,000);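 active means at 10 µM dose, at least 30% inhibition, measured as corrected fluorescence normalized to stimulator and neutral control wells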
# Target sequence (Q96SD1 whole entry, looked up): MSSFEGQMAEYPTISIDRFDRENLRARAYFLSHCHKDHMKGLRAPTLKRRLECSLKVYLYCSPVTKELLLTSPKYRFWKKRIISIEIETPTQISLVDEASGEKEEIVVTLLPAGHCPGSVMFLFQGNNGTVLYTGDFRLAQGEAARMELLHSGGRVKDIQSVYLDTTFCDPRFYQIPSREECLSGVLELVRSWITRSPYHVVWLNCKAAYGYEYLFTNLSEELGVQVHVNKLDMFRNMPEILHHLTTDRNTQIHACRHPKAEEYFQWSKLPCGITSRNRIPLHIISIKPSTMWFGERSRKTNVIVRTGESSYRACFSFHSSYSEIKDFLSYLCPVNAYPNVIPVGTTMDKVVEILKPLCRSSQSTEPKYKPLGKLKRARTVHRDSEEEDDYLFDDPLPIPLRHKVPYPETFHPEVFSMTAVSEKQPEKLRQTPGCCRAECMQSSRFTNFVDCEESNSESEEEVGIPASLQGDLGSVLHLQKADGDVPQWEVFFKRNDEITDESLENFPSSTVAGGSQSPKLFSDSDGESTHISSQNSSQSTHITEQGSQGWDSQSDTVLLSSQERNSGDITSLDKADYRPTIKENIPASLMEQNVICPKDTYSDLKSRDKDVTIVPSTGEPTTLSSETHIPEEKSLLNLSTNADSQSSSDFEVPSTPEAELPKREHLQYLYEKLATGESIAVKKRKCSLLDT
# Starred values were filed as active, the others as inactive.
SMILES,Artemis endo inh
Cc1cc(C)n(-c2nc(NCCO)c3c4c(sc3n2)CCCC4)n1,-2
CC(C(=O)O)N1C(=O)/C(=C/C=C/c2ccco2)SC1=S (stereo unspecified),40*
O=C1Nc2ccccc2/C1=N/c1sc2c(c1C(=O)NCCc1ccccc1)CCCC2,7
Nc1[nH]n2c(=O)cc(-c3ccccc3)nc2c1N=Nc1ccccc1,47*
Cc1nc(C)c(C(=O)Nc2ccccc2)s1,-4
O=C(c1ccccc1)c1nn(-c2ccc(Cl)cc2)c(=O)cc1C(F)(F)F,1
c1ccc2c(c1)OCC(c1csc3ncnc(N4CCCC4)c13)O2 (stereo unspecified),4
CC(C)CSc1nc2c(=O)[nH][nH]c(=O)c2n1Cc1ccccc1,5
O=C(COC(=O)c1cc(-c2ccc(Cl)s2)nc2ccccc12)NCc1ccco1,32*
O=C(c1ccc(S(=O)(=O)Nc2ccc(F)cc2)cc1)N1CCN(C(=O)c2ccco2)CC1,3
O=c1oc2ccccc2n1CSc1nc2ccccc2s1,10
COc1ccc(C(=O)Nc2cc(OC)nc(OC)n2)cc1,14
CCOC(=O)N1CCN(c2ccc(C(=O)c3ccccc3)cc2F)CC1,0
Cn1cccc1CC(=O)N/N=C\c1cccs1,-4
O=C(Nc1ccc(Cl)cc1)c1ccc2c(c1)OCO2,-5
O=C(COC(=O)C1CC(=O)N(c2ccc3c(c2)OCCO3)C1)Nc1ccc2c(c1)CCC2 (stereo unspecified),-7
COC(=O)c1sc2ccccc2c1-n1cccc1C(=O)C(=O)Nc1ccc(OC)cc1,-3
Cc1ccc(CNC(=O)CN(Cc2ccccc2)S(C)(=O)=O)cc1,2
Cc1ccc(/C=N/N2CCN(Cc3cccc4ccccc34)CC2)o1,-3
O=C(Cc1cn2ccsc2n1)Nc1ccccc1Oc1ccccc1,-1
O=C(Nc1cccc2nsnc12)c1ccc2c(c1)OCO2,2
CCC1(C)N=c2c(c(=O)n(C)c(=O)n2C)=NO1 (stereo unspecified),8
O=C(CSc1nnc(-c2ccccc2NC(=O)c2ccccc2)o1)OC1CCCCC1,-6
CCOc1ccccc1C1C(C(=O)Nc2ccccc2OC)=C(C)Nc2nnnn21 (stereo unspecified),3
O=C1NC(=O)/C(=C\c2ccccc2Oc2ccc(F)c(F)c2)S1,34*
SMILES,Artemis endo inh
Cc1ccc(C2C(C#N)=C(N)Oc3n[nH]c(-c4cccs4)c32)cc1 (stereo unspecified),1
O=C(CSc1ncnc2c1nnn2-c1ccc(F)cc1)NCC1CCCO1 (stereo unspecified),0
CC1Cc2ccccc2N1C(=O)CSc1nc2c(c(=O)n(C)c(=O)n2C)n1Cc1ccc(F)cc1 (stereo unspecified),12
Cc1ccc(CNC(=O)c2cc3c(=O)n4ccccc4nc3n(Cc3ccco3)c2=N)cc1,41*
Cc1cccc2cc(=O)[nH]c(C)c12,-3
CNCc1ccccc1Sc1ccc(OC)c(OC)c1,-2
Cc1cccc(-c2nnc(SCC(=O)Nc3nc4c(s3)CCCC4)n2C)c1,6
Cc1nc(NC(=O)c2cc3c(C)nn(-c4ccccc4)c3s2)sc1C(=O)Nc1ccccc1,83*
O=C1CCCc2oc3ccc(O)cc3c21,2
O=c1cc(-c2ccccc2)nc2nc(COc3ccccc3)[nH]n12,5
CCCCCCn1c(N2CCN(c3ccccc3)CC2)nc2c1c(=O)[nH]c(=O)n2C,11
Cc1nn(CC#N)c(=O)n1-c1ccc(F)cc1,-4
O=C(O)CC(C(=O)O)N1C(=O)/C(=C/c2ccc(-c3nc4ccccc4s3)o2)SC1=S (stereo unspecified),64*
Cc1cccc(OCC(=O)NC(=S)Nc2ccc(S(=O)(=O)NC3CCCCC3)cc2)c1,14
COC(=O)c1nn(-c2ccccc2)c(Sc2ccc(Br)cc2)c1/C=N/O,10
c1coc(CNc2nc(N3CCCCC3)nc3ccccc23)c1,6
COc1cccc(/C=N/Nc2nn3cnnc3c3ccccc23)c1O,35*
CCOc1ccccc1-c1nc(SCC(=O)O)n[nH]1,3
COC(=O)Cn1ncn2cccc2c1=O,0
CCCC(=O)Nc1ccc(N2CCCCC2)cc1,-6
COc1ccc(/C(N)=N/OC(=O)CSc2ccccc2)cc1OC,5
COc1cc(-c2[nH]nc3c2C(c2ccoc2)C(C#N)=C(N)O3)cc(OC)c1OC (stereo unspecified),7
O=C1C(Nc2ccccc2)=C(N2CCCCC2)C(=O)c2ccccc21,39*
c1ccc(-c2cn3c(n2)SCC3)cc1,-5
COc1ccc(-n2c(SCC#N)nc3ccccc3c2=O)cc1,0
SMILES,Artemis endo inh
Cc1ccc(C)c(S(=O)(=O)N2CCN(CC(=O)N3CCc4ccccc4C3)CC2)c1,4
Cc1cc(OCC(=O)Nc2ccc(N3CCCC3)cc2)cc(C)c1Cl,66*
Cc1ccc(C2C(C=Nc3c(C)n(C)n(-c4ccccc4)c3=O)=C(c3ccccc3)Oc3ccccc32)cc1 (stereo unspecified),5
CC1CCc2nc(NC(=O)CN3CCOCC3)sc2C1 (stereo unspecified),7
COCCOc1cc(-n2ccnc2SC)c(Cl)cc1Cl,-5
CCOC(=O)Nc1ccc(OC)cc1S(=O)(=O)N1CCCCC1,9
Cc1cc(=O)[nH]c(/N=C(\N)Nc2cccc3ccccc23)n1,-2
Cc1nnc(-c2ccccc2)c(=O)n1/N=C/c1c(O)ccc2ccccc12,47*
COc1ccc(O)c(/C=N/Nc2nc(Nc3ccccc3)nc(-n3nc(C)cc3C)n2)c1,102*
COc1cc(C2C(C(C)=O)=C(O)C(=O)N2CCc2ccc(OC)c(OC)c2)ccc1O (stereo unspecified),1
Cc1cccc(NC(=O)CC2SC(=O)N(c3ccccc3)C2=O)c1 (stereo unspecified),2
Clc1ccc(-c2cn3nc4c(nc3n2)CCCC4)cc1,37*
O=C(NNc1c2ccccc2nc2ccccc12)c1ccc(O)cc1O,38*
O=C1c2ccccc2C(=O)c2c1oc(C(F)(F)F)c2C(=O)c1ccccc1,42*
CCOC(=O)c1ccc(NC(=S)NNC(=O)C2(C)CC2(Cl)Cl)cc1 (stereo unspecified),12
COc1ccc(CC(=O)NC2=NCCS2)cc1,5
O=C(c1ccccc1)c1cc2ccccc2o1,-1
C/C(N)=C(/C#N)C(=O)COC(=O)C1CCC(C(C)(C)C)CC1 (stereo unspecified),-3
Cc1cc(Cl)ccc1OCCCC(=O)NCC1CCCO1 (stereo unspecified),4
Cc1ccc(Nc2cc(C)nc3nnnn23)cc1,-2
N=c1c(C(=O)NCc2ccco2)cc2c(=O)n3ccccc3nc2n1Cc1ccccc1,23
O=C1c2ccncc2C(=O)N1Cc1cccc(Cl)c1,4
C=CCn1c(SCC(=O)N2CCc3ccccc3C2)nc2ccccc2c1=O,16
O=C(NCc1ccco1)c1cc(-c2ccccc2)nc2ccccc12,-2
C=CC[N+](C)(C)C/C(Cl)=C(\Cl)c1ccccc1,-6
Cc1onc(-c2ccccc2Cl)c1C(=O)N1CCN=C1SCc1cccnc1,-5
CCOC(=O)N1CCN(CC(=O)Nc2ccc(Oc3ccccc3)cc2)CC1,14
O=c1[nH]c(-c2ccccn2)nc2ccccc12,15
CCCCCCCCOC(=O)CCn1[nH]c(=O)c2ccccc2c1=O,-1
